This is a sample that favours compounds with a hit; in the whole collection about 3.6% have one here.
Pf apPOL block: Pf-apPOL inhibitors, biochemical, fluorescence | Plasmodium falciparum apicoplast DNA polymerase (apPOL) | Recombinant Pf-apPOL, molecular beacon fluorescence, 1.5 h | inhibition, % at 10 µM | 0.25% of 210,000 active | AID 1794808, 2022
mHTT-CaM PPI inh: mutant huntingtin-calmodulin interaction inhibitors – biochemical, AlphaScreen, primary screen; P42858; AlphaScreen His-mHTT/GST-CaM binding, luminescence; inhibition, % at 15 µM; 3.6% of 190,000 active
Of the large screens only hits and unclear results are named; the others gave an inactive call. Rule as the data show it: active = inhibition above about 50%; inactive = the rest.

COCCN=C1Nc2ccccc2NC12CCCN(C(=O)c1ccccc1C)C2 (stereo not drawn)	none
CCCCC[C@@H](C)N1C[C@H](COCc2ccccc2)Oc2cc(N3CC[C@H](N(C)C)C3)ccc2S1(=O)=O	mHTT-CaM PPI inh 100.1
CC1=C(C(=O)Nc2ccc(C)cn2)C(c2ccc(N(C)C)cc2)C2=C(CC(C)(C)CC2=O)N1 (stereo not drawn)	none
COc1ccc(Br)cc1/C=C1\NC(=O)N(CC(=O)Nc2cccc(C)c2)C1=O	none
FC(F)(F)c1nc2ccccc2nc1N1CCCC1	none
CC(C)Cn1c(=O)c(N2CCC(NC(=O)NCc3ccccc3)CC2)nc2ccccc21	none
CC(=O)c1ccc(OCC(=O)NCCCn2ncccc2=O)cc1	none
C=CCn1c(=O)c(C(=O)Nc2ccccc2)c(O)c2ccccc21	none
Cn1cccc1C1CC(c2ccc(F)cc2)=NN1C(=O)CN1CCCCC1 (stereo not drawn)	mHTT-CaM PPI inh 70
NC(=S)NN=Cc1cccc([N+](=O)[O-])c1	Pf apPOL block 79
O=C(O)c1ccc([N+](=O)[O-])c2c1NC(c1ccc([N+](=O)[O-])cc1)C1CC=CC21 (stereo not drawn)	none
COc1ccc(OC)c(NC(=O)N2CCc3nc[nH]c3C2)c1	none
Cn1nnnc1SC/C=C/c1ccc([N+](=O)[O-])cc1	none
COc1cccc(CNS(=O)(=O)c2ccc3[nH]c4c(c3c2)CCCCC4)c1	mHTT-CaM PPI inh 73.1
O=C(c1ccsc1)N1CCCCC1c1nncn1CC1CC1 (stereo not drawn)	none
O=C(Nc1cccc(F)c1)c1cc(S(=O)(=O)NCCc2ccccc2)ccc1F	none
COc1ccc(C2CC(C3C(=O)c4ccccc4C3=O)=NN2)cc1 (stereo not drawn)	mHTT-CaM PPI inh 100.0
O=C(CCCn1cccc1)N1CCN(C(=O)c2ccco2)CC1	none
COc1ccccc1CCC(=O)N1CCCn2nc(-c3ccc(C)cc3)cc2C1	none
Cc1ccc(-c2noc(C3CCCN3S(=O)(=O)c3ccc(C)c(Cl)c3)n2)cc1 (stereo not drawn)	none
N#CC1=C(N)Oc2n[nH]c(-c3ccccn3)c2C1c1ccncc1 (stereo not drawn)	mHTT-CaM PPI inh 53.0
Cc1ccc(C(=O)C[n+]2ccc(C(=O)NCCO)cc2)cc1	none
Cc1ccc(N=C2C(=O)N(CN3CCOCC3)c3ccccc32)cc1C	mHTT-CaM PPI inh 58
CCC(C)NC(=O)C1CCN(c2ccc(F)c(Cl)c2)C1=O (stereo not drawn)	none
Cn1c(N2CCC(C(=O)N3CCC(Cc4ccccc4)CC3)CC2)cc(=O)n(C)c1=O	mHTT-CaM PPI inh 75
CC(C)(C)C1CC=C2C(C#N)=C(N)C(C#N)(C#N)C(c3ccccc3)C2C1 (stereo not drawn)	none
Cc1ccccc1-c1cc(-c2ccccc2O)n[nH]1	mHTT-CaM PPI inh 52
O=C(NCCCN1CCCc2ccccc21)C1CCc2nc(N3CCCCC3)ncc2C1 (stereo not drawn)	mHTT-CaM PPI inh 54
O=C(CSc1cn(Cc2ccccc2Cl)c2ccccc12)N1CCCCC1	mHTT-CaM PPI inh 53
CC1=NN(C(=O)c2cccc(Cl)c2)C(O)(c2ccc(Cl)cc2)C1 (stereo not drawn)	mHTT-CaM PPI inh 54.0
CCOc1ccc(-c2ncn(CC(=O)NN)c2[N+](=O)[O-])cc1	none
COc1ccc(-c2ccoc2)cc1[C@H]1[C@H]2C=CC[C@@H](C)[C@@H]2C(=O)N1Cc1ccccc1	mHTT-CaM PPI inh 86
O=C(C1CCCN(c2nccc3sccc23)C1)N1CCN(c2ccccc2F)CC1 (stereo not drawn)	mHTT-CaM PPI inh 89.8
O=c1[nH]c2cncnc2n1C1CCN(Cc2cccs2)C1 (stereo not drawn)	none
CCOC(=O)C(C)NC(=O)NCCC1CCN(S(=O)(=O)c2ccccc2)CC1 (stereo not drawn)	none
Cc1cc2n(n1)CCC(=O)N2CCCC(=O)NCCCN1CCCCCC1	none
CSc1nc(-c2ccc(Br)cc2)nn1C(C)=O	none
Cc1cc(NC(=O)CN2C(=O)S/C(=C\c3ccc(F)cc3)C2=O)no1	none
O=C(Nc1nccnc1C(=O)N1CCCCCC1)c1ccccc1	none
Cc1ccc2c(c1)NC(C)(C)c1ssc(=Nc3ccc(Cl)cc3Cl)c1-2	mHTT-CaM PPI inh 62 (no result: Pf apPOL block)
O=C(CCc1conc1-c1ccc(F)cc1)N1CCN(c2ccccc2Cl)CC1	none
COc1ccc(CCNC(C)=O)cc1	none
Cc1cccc(-n2cc(C3CCN(C(=O)C4CC4)CC3)cn2)c1	none
CN(C)c1ccc(/C=C/C=C2/SC(=Nc3ccccc3)NC2=O)cc1	none
COc1cc(C=CC(=O)c2cc(F)ccc2O)cc(OC)c1OC	none
O=C(Nc1nnc(SCCN2CCOCC2)s1)C1CCC1	none
Cc1ccc(CCNS(=O)(=O)c2ccc3[nH]c4c(c3c2)CCCC4)cc1	mHTT-CaM PPI inh 85
N#C/C(=C\c1cc(Cl)c(O)c(Cl)c1)c1ccc([N+](=O)[O-])cc1	none
CCC(=O)Nc1c2c(nn1-c1ccccc1C)CSC2	none
OC(CN1CCN(c2ccccc2)CC1)Cn1c2ccccc2c2ccccc21 (stereo not drawn)	none
O=S(=O)(NCc1ccc2c(c1)OCO2)c1ccc2[nH]c3c(c2c1)CCCCC3	mHTT-CaM PPI inh 96.2
COc1ccccc1CNc1nc(-c2ccccc2F)nc2ccccc12	none
